From PubChem BioAssay (NCI)
Compounds without any hit were thinned out: in the full panel of roughly 79,000, 15% have a hit. Rule as the data show it: active = growth inhibition above about 70%; inactive = the rest.

Columns and labels:
[1] = NCI Yeast Anticancer Drug Screen. Data for the rad50 strain (AID 155);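 also: 0% = growth of vehicle-only cultures of the same strain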; details: S. cerevisiae rad50 strain growth inhibition; at 50.0 µM; hits give high values
Procedure, shortened: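 A DNA repair-deficient yeast mutant serves as the test organism; compound-induced growth inhibition is calculated against vehicle-treated cells.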

[2] = NCI Yeast Anticancer Drug Screen. Data for the mec2-1 strain (AID 157); details: S. cerevisiae mec2-1 strain, at 50.0 µM, hits give high values
Procedure, shortened: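 mec2-1 yeast strain, carrying an alteration in DNA damage repair or cell cycle control, was exposed to compounds; growth inhibition was measured relative to vehicle-treated controls.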

[3] = NCI Yeast Anticancer Drug Screen. Data for the sgs1 mgt1 strain (AID 161);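 also: 0% = growth of cultures given vehicle only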; details: S. cerevisiae sgs1 mgt1 strain, at 50.0 µM, hits give high values
Procedure, shortened: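 Growth of a repair-deficient yeast mutant was monitored after compound treatment and expressed as inhibition relative to vehicle-treated cultures.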

[4] = NCI Yeast Anticancer Drug Screen. Data for the cln2 rad14 strain (AID 165);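 also: 0% = growth equal to vehicle treated cultures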; details: S. cerevisiae cln2 rad14 strain, at 50.0 µM, hits give high values
Procedure, shortened: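 Yeast carrying cln2 and rad14 alterations (cell cycle control and DNA damage repair) were exposed to compounds. Growth inhibition was measured against vehicle-treated controls.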

[5] = NCI Yeast Anticancer Drug Screen. Data for the bub3 strain (AID 167); details: S. cerevisiae bub3 mutant strain, at 50.0 µM, hits give high values
Procedure, shortened: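 Inhibition values come from growth of compound-treated mutant yeast normalised to vehicle-treated controls.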

[6] = NCI Yeast Anticancer Drug Screen. Data for the mlh1 rad18 strain (AID 175); details: S. cerevisiae mlh1 rad18 strain growth inhibition; at 50.0 µM; hits give high values
Procedure, shortened: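 Growth inhibition of the yeast strain was measured after compound exposure and expressed relative to vehicle-treated controls. The strain carries defined defects in DNA damage repair.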

Measured: growth inhibition

CCN(CC)Cc1cc(N)cc(N=Nc2ccc3c(c2)c2ccccc2n3CC)c1O
inactive: [1] 29.2% | [2] 0% | [3] 12.4% | [4] 27.7% | [5] -3.4% | [6] 17.9%

CCOC(=O)NC1C2CC3C(C2)C31 (configuration not stated)
inactive: [1] -54.6% | [2] -32.7% | [3] -29.4% | [4] -20.6% | [5] -52.4% | [6] -32.5%

O=C(c1ccc(Cl)cc1)N(C(=S)N1CCN(c2ccccn2)CC1)C1CCCCC1
inactive: [1] 4.5% | [2] 13.7% | [3] 15.3% | [4] 6.85% | [5] -16.6% | [6] 19.4%

O=C1C=C(c2ccccc2)C(O)(c2ccccc2)/C1=C/C=C/c1ccccc1 (configuration not stated)
inactive: [1] -3.55% | [2] -14.1% | [3] 6.5% | [4] -12.2% | [5] -5.2% | [6] -8.35%

COc1ccc2ccccc2c1C1NC(=O)c2ccccc2N1 (configuration not stated)
inactive: [1] 13.1% | [2] -17.8% | [3] 5.75% | [4] 8.9% | [5] 12.5% | [6] 0.1%

CCOC1CSc2ccccc2C(c2ccccc2)=N1 (configuration not stated)
inactive: [1] 9.9% | [2] -1.4% | [3] 0.25% | [4] 10.6% | [5] 14.7% | [6] 6.75%

CCCCCC(O)C(C)C (configuration not stated)
inactive: [1] 1.5% | [2] -2.55% | [3] -8.65% | [4] -36.8% | [5] 15.7% | [6] 6.8%

CNCC(N)=O
inactive: [1] -0.05% | [2] 5.95% | [3] 15.3% | [4] -2.95% | [5] -2.4% | [6] 33%

c1ccn2c(CCc3nnc4ccccn34)nnc2c1
inactive: [1] -1.75% | [2] -8.4% | [3] -6.35% | [4] -18.3% | [5] -1.9% | [6] -13.1%

C[Si](C)(C)c1ccc2c(c1O)C(=O)c1ccccc1C2=O
inactive: [1] 10.6% | [2] 16.9% | [3] 31.9% | [4] 53.6% | [5] -1.15% | [6] 3.3%

NC(=O)CCCC(C(N)=O)(c1ccccc1)c1ccccc1
inactive: [1] 9.2% | [2] 13.3% | [3] 3.25% | [4] -11.2% | [5] -7.15% | [6] -3.9%

C[N+]1(CCC(/C=C/c2ccc([N+](=O)[O-])cc2)=N\O)CCOCC1
inactive: [1] 17.3% | [2] -0.9% | [3] 14.8% | [4] -6.55% | [5] 1.05% | [6] 46.5%

CN(C)CC1CCc2c(n(C)c3ccccc23)C1=O (configuration not stated)
inactive: [1] -2.55% | [2] -2.85% | [3] 5.2% | [4] -51.8% | [5] -4.35% | [6] 10.6%

O=C(N/N=C\c1ccc(Cl)cc1)Nc1ccc2ccccc2c1
inactive: [1] 2.9% | [2] 11.1% | [3] 4.35% | [4] 12.9% | [5] 20% | [6] 29.1%

NC(=Nc1ccc(Br)cc1)/N=C(/N)Nc1cccc(S(=O)(=O)Nc2ncc(Cl)cn2)c1
inactive: [1] 10.2% | [2] -8.75% | [3] 25.2% | [4] 15.8% | [5] 1.95% | [6] 4.95%

CCCSc1n[nH]c(=S)c2nc[nH]c12
inactive: [1] -2% | [2] -24.3% | [3] -14.8% | [4] -5.5% | [5] -21.8% | [6] -1.15%

CCCCC1(O)c2ccc3ccccc3c2C(O)(CCCC)c2cccc(-c3ccccc3)c21 (configuration not stated)
inactive: [1] 24.1% | [2] -0.05% | [3] 10.2% | [4] -1.75% | [5] -3.15% | [6] 38.8%

c1nnc2c3c4c(sc3ncn12)CCCC4
inactive: [1] 0.4% | [2] -5.05% | [3] 2.4% | [4] -24.7% | [5] -0.1% | [6] 4.55%

CO[C@H]1CC2CC1C1C3=C(NC21)C1(O)C[C@H]2CN(CC3)C1C[C@@H]2C(C)CO (some centres not stated)
inactive: [1] -3.6% | [2] 9.9% | [3] 2.75% | [4] -0.15% | [5] 1.45% | [6] -23.6%

Cn1nnc2c(C(N)=S)ncn2c1=O
inactive: [1] 30.1% | [2] 11% | [3] 10.7% | [4] 19.6% | [5] 17.9% | [6] 22%

COC(=O)c1cncc(C(=O)OC)c1
inactive: [1] -3.9% | [2] -12% | [3] 2.75% | [4] -2.35% | [5] 1.95% | [6] 12.8%

Cc1cc(C)c2ccccc2n1
inactive: [1] -6.45% | [2] -30.4% | [3] -8.2% | [4] -3.4% | [5] -5.1% | [6] 18.1%

COc1ccc(/C(=N/NS(=O)(=O)c2ccc([N+](=O)[O-])cc2)C2COC(=O)C2)cc1OC (configuration not stated)
inactive: [1] 6.15% | [2] -9% | [3] 3.25% | [4] -13.4% | [5] 14% | [6] 2.25%

Cc1ccc(OC/C=C/c2ccc([N+](=O)[O-])cc2)cc1
inactive: [1] -1.45% | [2] -9.3% | [3] -7.4% | [4] -58.8% | [5] -4.55% | [6] -19.2%

COc1ccc2c(c1)[n+](=O)c(C(=O)C/C(=N/OCCCc1ccccc1)C(=O)NC13CC4CC(CC(C4)C1)C3)c(C)n2[O-]
inactive: [1] -1.3% | [2] -3.2% | [3] -19.4% | [4] 17.1% | [5] 3.85% | [6] -4.6%

O=C(O)CCSc1nc2ccccc2s1
inactive: [1] 1.2% | [2] -9.85% | [3] 2.75% | [4] 0.3% | [5] -14.2% | [6] 19.1%

Cc1ncc([N+](=O)[O-])cc1C(=O)O
inactive: [1] 1% | [2] 10% | [3] -0.75% | [4] -7.1% | [5] 5.7% | [6] -1.45%

CC(C)=CCOc1ccc(-c2coc3cc4c(c(O)c3c2=O)C=CC(C)(C)O4)cc1
inactive: [1] 15.7% | [2] 3.1% | [3] 15.9% | [4] 13.3% | [5] 24% | [6] 26.8%

O=C1C=CC(=O)C1
inactive: [1] 16% | [2] -7.95% | [3] 3.15% | [4] -0.3% | [5] 5.65% | [6] -3.75%

CC(=O)Nc1ccccc1OC(=O)c1ccccc1
inactive: [1] 4.4% | [2] -4.4% | [3] 2.6% | [4] 11.9% | [5] 1.8% | [6] -2.5%

CC(=O)Nc1c([N+](=O)[O-])cc(O)cc1[N+](=O)[O-]
inactive: [1] -17.9% | [2] -15.7% | [3] 12.3% | [4] -26.3% | [5] -16.9% | [6] -8.45%

CCN(CC)C1CCC(C2c3cc4c(cc3OC(N3CCOCC3)C2C)OCO4)CC1 (configuration not stated)
inactive: [1] -11.1% | [2] -18.4% | [3] -22.8% | [4] -63% | [5] 7.95% | [6] -22.4%

O=c1c2ccccc2n2c(-c3ccccc3O)nnc2n1-c1ccccc1
inactive: [1] 6.5% | [2] 14.8% | [3] 35.1% | [4] 26.2% | [5] 6.6% | [6] 18.2%

COc1cccc(C)c1C(O)CC1CCCN1 (configuration not stated)
inactive: [1] 21.6% | [2] 3.75% | [3] 7.2% | [4] 29.8% | [5] 11.7% | [6] 6.05%

O=c1oc2ccc([N+](=O)[O-])cc2cc1-c1csc(-c2ccccc2)n1
inactive: [1] 3% | [2] -9.35% | [3] -7.05% | [4] 7.45% | [5] -26.3% | [6] -48.8%

CC(=O)c1c(O)c(Nc2ccccc2)cc2nc3ccccc3nc12
inactive: [1] -4.45% | [2] 3.95% | [3] -0.4% | [4] -10.3% | [5] -8.75% | [6] -23.3%

CN(C)C(=S)Oc1ccc([N+](=O)[O-])cc1Cl
inactive: [1] 17.9% | [2] 6.95% | [3] 4.95% | [4] 19.4% | [5] -3.3% | [6] 29.3%

C(CCN1CCOCC1)CN1CCOCC1
inactive: [1] -3.4% | [2] 4.5% | [3] 0.45% | [4] -4.1% | [5] -10.7% | [6] 1.15%

COc1cc(COC(=O)Nc2ccccc2F)cc(OC)c1OC
inactive: [1] -4.9% | [2] -19.1% | [3] 7.25% | [4] 5.85% | [5] 19.6% | [6] -10%

O=C1c2cc(Cl)ccc2NC(O)c2cccn21 (configuration not stated)
inactive: [1] 3.45% | [2] 1.8% | [3] -4.3% | [4] -20.9% | [5] -11.4% | [6] -0.55%

COc1cc(-c2c3c(cc4c2OCO4)CC(O)C(C(=O)O)C3)cc(OC)c1OC (configuration not stated)
inactive: [1] 40.9% | [2] -2.6% | [3] 0.4% | [4] 15.1% | [5] 1.75% | [6] 5.6%

CCCCN=C(OC1C=CCCC1)SC (configuration not stated)
inactive: [1] -12.8% | [2] -25.6% | [3] -14.6% | [4] 9.95% | [5] -4.7% | [6] -7.7%
